High-throughput results (PubChem)
An excerpt weighted towards active compounds, which were near 1.8% of everything screened.
HTT ATP protect: protects HTT-Q103 PC12 cells, measured by ATP | Potency, µM (highest dose often 56.4 µM), for the others: cytoprotection (ATP increase), most hits filed as activators | 230,000 tested, 0.14% active | AID 1471 | PC12 HTT-Q103 induced, cytoprotection, ATP luminescence, 40 h; note: % of control where 0% means no effect; nearly all actives have a fitted effect of over 45% in size
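Quantitative HTS on tebufenozide-induced (100 nM) PC12 cells expressing HTTQ103 exon 1–GFP; compounds tested as a concentration series; survival measured via cellular ATP.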
L3MBTL1 inh: inhibitors of human L3MBTL1 | Q9Y468 | AlphaScreen L3MBTL1–H3K9me1 peptide binding | Potency, µM (doses to about 57.1 µM), for inactives: top-dose activity, negative = inhibition, hits mostly inhibitors | 230,000 tested, 0.66% active | AID 485360; note: % is set by controls: 0 for no effect and ±100 for the full control effect; nearly all actives have a fitted effect of over 60% in size
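Displacement of a biotinylated histone H3(1-15) peptide monomethylated at Lys9 (75 nM) from L3MBTL1 (50 nM) was measured by AlphaScreen after a 30 min room-temperature compound incubation; cefsulodin titration served as intraplate control.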
JMJD2E inh: JMJD2E (human) inhibition; AID 2147; B2RXH2; Potency, µM (doses to about 57.1 µM), without a hit: top-dose activity change, negative = inhibition, actives largely listed as inhibitors; JMJD2E catalytic domain, FDH-coupled NADH fluorescence (FDH is formaldehyde dehydrogenase); 230,000 tested, 1.6% active; active = well fitted inhibition curve with a large enough effect, not every such curve was filed as active; inconclusive = small, poorly fitted or top-dose-only effect, or another doubt; inactive = no such curve, though single readings can be large or run the other way;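 note: 0% = wells with enzyme and -100% = buffer wells without enzyme; nearly all actives have a fitted effect of over 50% in size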
Target sequence (B2RXH2 1-337 limits assumed): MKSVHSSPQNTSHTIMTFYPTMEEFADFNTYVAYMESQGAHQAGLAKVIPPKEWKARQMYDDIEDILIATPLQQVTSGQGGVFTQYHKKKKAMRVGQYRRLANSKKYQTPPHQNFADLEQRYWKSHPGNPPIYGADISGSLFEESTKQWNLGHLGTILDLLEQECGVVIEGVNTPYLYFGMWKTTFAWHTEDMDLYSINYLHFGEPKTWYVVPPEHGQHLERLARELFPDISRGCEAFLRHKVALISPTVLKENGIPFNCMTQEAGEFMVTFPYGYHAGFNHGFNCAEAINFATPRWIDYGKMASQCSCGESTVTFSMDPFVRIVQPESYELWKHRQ
HttQ103 aggreg: mutant huntingtin aggregation inhibition; PC12 HttQ103-GFP aggregates, Acumen cytometry, 40 h; Potency, µM (top dose mostly 46.1 µM), inactives show at the highest dose activity change, negative = inhibition, actives largely listed as inhibitors; 220,000 tested, 1.1% active; AID 1688; note: % is set by controls: 0 for no effect and ±100 for the full control effect; nearly all actives have a fitted effect of over 60% in size
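Steps: seed 1500 PC12 HTTQ103-GFP cells/well; add tebufenozide, 100 nM final; add compound titration; add ATPLite reagent; quantify GFP aggregates by laser scanning cytometry.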
An asterisk follows results filed as active; ? = inconclusive; . = no result shown; [ ] = another dose, or the depositor's remark. Unless noted, calls come from the whole dose curve; as a rule, active = well fitted curve in the direction sought with a large enough effect; inconclusive = small, poorly fitted or top-dose-only effect, or another doubt; inactive = no such curve, though single readings can be large; an effect the other way counts as inactive or inconclusive. Potency is the fitted concentration of half-maximal effect.

SMILES	HTT ATP protect	L3MBTL1 inh	JMJD2E inh	HttQ103 aggreg
O=C(CSc1nnc(SCc2ccccc2)s1)N/N=C/C=C\c1ccco1	-4.2%[10 µM]	12.6µM*	?	42.0%
C=C(CC(=O)OC)C[C@]1(CC(=O)OC)CC2(CC=C(C)C)C(=O)C(C(=O)c3ccccc3)=C(OC(=O)c3ccc(Br)cc3)C(CC=C(C)C)(C1)C2=O (stereo partly drawn)	-7.9%[10 µM]	.	.	.
CCSc1n[nH]c(=S)s1	-24.6%	.	25.1µM*	-6.7%
O=c1[nH]c(=O)n(Cc2ccco2)c2c1C(C(F)(F)F)(C(F)(F)F)N=C(c1ccc(F)cc1)N2	-87.5%[10 µM]	.	3.4%	1.26µM*
COc1cc([N+](=O)[O-])cc(/C=N/NC(=O)C(C)Nc2ccccc2C)c1O (stereo not drawn)	-6.5%[10 µM]	-4.8%	?	12.6µM*
O=C(Nc1ccccc1)c1nnsc1S(=O)c1ccc(Cl)cc1 (stereo not drawn)	-102.5%	-0.3%	1.8%	?
O=C1C(Cl)=C(Nc2ccccc2)C(=O)c2ccccc21	-39.1%[10 µM]	-12.4%	-0.1%	12.6µM*
O=C(O)CCC(=O)N1N=C(c2c(-c3ccccc3)c3cc(Cl)ccc3[nH]c2=O)CC1c1cccs1 (stereo not drawn)	2.82µM*	4.7%	?	-6.3%
Cc1cc(C)c(Nc2cc(S(=O)(=O)O)c(N)c3c2C(=O)c2ccccc2C3=O)c(C)c1	24.6%[10 µM]	15.8µM*	-22.4%	21.1%
CCOC(=O)c1c(-c2cccs2)csc1NC(=O)CN1CC(C)OC(C)C1 (stereo not drawn)	10.8%[10 µM]	.	?	?
CN(C)/C=C/C=C1C(=O)CCCC1=O	18.2%[10 µM]	28.2µM*	-6.2%	6.7%
Cc1[nH]c2ccccc2c1/C=N/Nc1ccccc1[N+](=O)[O-]	0.8%[10 µM]	17.8µM*	-8.8%	11.8%
CC(=O)OC[C@@H]1O[C@@H](O/N=C2/C[C@@H](O)[C@@H](O)[C@@H]3[C@@H]4C(=O)N(C[C@@H]5CCCO5)C(=O)[C@H]4CC[C@@H]23)[C@H](OC(C)=O)[C@H](OC(C)=O)[C@@H]1OC(C)=O	-2.2%[10 µM]	.	.	.
O=C1OC(=O)[C@@H]2[C@@H]1[C@@H]1CC[C@H]2O1	-75.0%	.	.	.
CCOC(=O)C1=C(SCC)c2cc3c(n2C1=O)CCCC3	4.4%[10 µM]	25.1µM*	5.5%	31.5%
CC(=O)OC[C@@]1(O)C[C@@]23CC[C@@H]4c5ccoc5CC[C@@]4(C)[C@@H]2CCC1C3	?	.	-7.1%	.
COc1ccc(-n2c(C)nc3c(cnn3-c3ccc(Cl)cc3)c2=O)cc1	-64.4%	7.8%	-3.0%	12.6µM*
Cc1ccc(O)c(N=CC2=C(O)c3ccccc3C2=O)c1	-14.5%	?	-5.5%	-29.2%
Clc1cccc(Cl)c1CNc1ccc(N2CCCC2)cc1	-24.9%	?	12.6µM*	?
O=C(Nc1cccc(C(F)(F)F)c1)N1CCC(c2nc(-c3ccc(F)cc3)no2)CC1	-16.1%[10 µM]	16.0%	2.1%	22.4µM*
Cc1cc(C)c(C(=O)COC(=O)c2cc([N+](=O)[O-])ccc2NCCO)cc1C	.	-3.0%	8.1%	0.0141µM*
O=C1NCCN1c1ncc([N+](=O)[O-])s1	0.0891µM*	13.4%	-1.5%[25.5 µM]	2.0%[20.6 µM]
CC(=O)OCC1OC(C#CCCc2ccccc2)C=CC1OC(C)=O (stereo not drawn)	-1.3%[10 µM]	.	.	.
C=C1c2cccc(O)c2C(=O)C2C(=O)[C@]3(O)C(=O)C(C(N)=O)C(=O)[C@@H](N(C)C)[C@@H]3[C@@H](O)[C@H]12 (stereo partly drawn)	.	0.891µM*	.	.
CC(C)CCNC(=S)Nc1ccc([N+](=O)[O-])cc1	30.0%[0.074 µM]	-7.7%	-3.0%	20µM*
SMILES	HTT ATP protect	L3MBTL1 inh	JMJD2E inh	HttQ103 aggreg
C=CC[n+]1ccc(/C=C2\C=Cc3cc(C)ccc3N2CC)c2ccccc21	-188.5%	.	3.16µM*	2.24µM*
Fc1ccc(N=c2ssnc2Cl)c(F)c1	11.7%[10 µM]	-4.4%	?	?
Fc1ccc(CNc2ccc(N3CCN(Cc4ccccc4)CC3)cc2)cc1	.	22.4µM*	.	.
COC(=O)N/N=C/c1cc(C)n(-c2ccc(Br)cc2)c1C	7.6%[10 µM]	-18.2%	25.1µM*	4.4%[9.22 µM]
C[C@@H](O)CCC[C@H](O)/C=C/[C@H]1[C@H](O)CC(=O)[C@@H]1C/C=C\CCCC(=O)O	11.0%	.	4.8%	.
CCC(=O)c1c(O)cc(O)cc1O	?	.	-20.2%	4.8%
CC(C)Cc1nc2ccc(N)cc2[nH]1	-12.4%[10 µM]	-10.5%	35.5µM*	-8.4%[9.22 µM]
O=C(Cn1cc(C(F)(F)F)ccc1=O)N/N=C/c1ccccc1O	19.6%[10 µM]	-26.2%	10µM*	-11.4%[9.22 µM]
O=C(N/N=C/c1ccco1)c1cccc(N2CCCC2=O)c1	-12.2%[1.9 µM]	-6.2%	-1.1%	12.2%
CC(C)Nc1nnc(SCC(=O)c2c(N)n(Cc3ccccc3)c(=O)n(C)c2=O)s1	-17.5%	7.3%	-2.9%	0.112µM*
CCOC(=O)C1=C(C)N=C2SCCC(=O)N2C1c1ccc(C(=O)OC)cc1 (stereo not drawn)	5.1%	.	4.4%	5.8%
O=C(CC(=O)c1cc(Cl)ccc1O)c1ccccc1	4.3%[10 µM]	-5.1%	-26.1%	11.2µM*
CC(=O)Nc1cc(OC(C)=O)c2nonc2c1OC(C)=O	-118.6%	2.51µM*	-28.6%	7.08µM*
Cc1ccc(NC(=O)CN2C(=O)S/C(=C/c3ccc(O)c([N+](=O)[O-])c3)C2=O)cc1C	-11.8%[10 µM]	25.1µM*	?	9.7%[9.22 µM]
O=c1c(O)c(-c2cccs2)oc2ccc(Cl)cc12	22.9%	.	?	14.1µM*
COc1ccc(-c2nc3cnc(OC)nc3n(Cc3cccs3)c2=O)cc1	19.5%	.	.	.
Nc1nc(Nc2ccccc2)nc2c1ncn2[C@@H]1O[C@@H](CO)[C@H](O)[C@@H]1O	-10.1%[1.9 µM]	.	.	.
C=C1CC2C3C=C(C)C4=CC(=O)CCC4(C)C3CCC2(C)[C@@]1(OC(C)=O)C(C)=O (stereo partly drawn)	5.0%	.	.	-4.0%
CN1CCN(c2ncc3nc(-c4ccccc4)c(=O)n(C4CC4)c3n2)CC1	-28.1%	.	.	.
C=C[C@H]1CCC=C2C(=O)CCC[C@@H]21	.	.	17.0%	.
N[C@H](Cc1c[nH]c2ccccc12)C(=O)O	-110.8%	.	.	31.6µM*
C[n+]1c2n(c3ccccc31)N=C(c1ccc(Br)cc1)CS2	-11.9%[10 µM]	-0.6%	-6.3%	31.6µM*
c1ccc(CN2CC[C@@H](CNc3ncnc4ccccc34)C2)cc1	21.8%[10 µM]	.	.	.
CCOc1ccc(C(=O)c2cccs2)cc1	-10.8%	6.7%	-1.3%	-32.4%
O=C(N/N=C/c1cc(Br)ccc1O)C(=O)Nc1ccccc1OC(F)(F)C(F)F	-46.4%	-7.3%	?	8.91µM*
SMILES	HTT ATP protect	L3MBTL1 inh	JMJD2E inh	HttQ103 aggreg
CCCn1c(C)nc2c(N3CCOCC3)nc(C)nc21	-13.4%	.	-2.3%	.
CCCCCCCCCCCCCCCC(=O)OCC(COP(=O)(O)OCC[N+](C)(C)C)OC(=O)CCCCCCCCCCCCCCC (stereo not drawn)	3.0%	.	.	7.7%
CCCCCCCCCCOc1cc2c(=O)c(C(=O)OCC)c[nH]c2cc1OCC	-6.6%	.	.	7.0%
Cc1ccc(-n2nc3c([n+]2[O-])CCc2c-3no[n+]2[O-])cc1	?	-1.1%	5.5%	12.6µM*
CSc1nc2ccccc2n1Cc1c(Cl)cccc1Cl	-29.2%	.	-1.8%	11.2µM*
CN1/C(=C\C=N\NC(=O)c2cccnc2)C(C)(C)c2ccccc21	-31.5%	-24.9%[11.4 µM]	11.2%	6.31µM*
COc1cccc([C@@H]2Oc3ccc(Br)cc3C[C@H]2OC(=O)Nc2cc(OC)c(OC)c(OC)c2)c1	-37.9%	.	6.5%	.
C=C1CC[C@@H](O)C/C1=C/C=C1\CCC[C@]2(C)[C@@H]1CC[C@H]2[C@@H](C)/C=C\[C@@H](C)C(C)C	-23.0%	.	.	.
